# Measurements from PubChem BioAssay (NCATS).
# “And” between values parts separate entries of the source, which are not always exact repeats. Identical values can stand only once. Inconclusive results are not listed. A call without a number means that no potency is given here. The source made the active and inactive calls. Unless noted, calls follow the shape of the full dose curve.
# Tests used:
# [1] = Primary qHTS for Huh7 cytotoxicity: counterscreen for inhibitors of MERS-S pseudotyped particle cell entry (AID 1479147); also: potency is read from the fitted curve at half-maximal effect
# [2] = Primary qHTS for inhibitors of MERS-S pseudo-typed particle cell entry (AID 1479149); also: nearly all actives have a fitted effect of over 60% in size; also: potency is read from the fitted curve at half-maximal effect
# [3] = Primary qHTS for Vero E6 cytotoxicity: counterscreen for inhibitors of SARS-S pseudo-typed particle cell entry (AID 1479150)
# [4] = Primary qHTS to identify inhibitors of SARS-CoV-2 cell entry (AID 1645846); settings: activity change, negative = inhibition: at 57.1 µM (top of the series) unless noted; also: nearly all actives have a fitted effect of over 45% in size; also: potency is read from the fitted curve at half-maximal effect
# Procedure, shortened: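 Entry measured by luciferase signal 48 h after adding SARS-CoV-2-S pseudotyped MLV particles to HEK293-ACE2 cells preincubated 1 h with compounds. Normalisation: bald particles and spike particles.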
# [5] = Confirmatory qHTS to identify inhibitors of SARS-CoV-2 cell entry (AID 1645844); also: potency is read from the fitted curve at half-maximal effect; nearly all actives have a fitted effect of over 45% in size
# Procedure, shortened: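 HEK293-ACE2, overnight seeding; cpd 1 h, 37C/5% CO2; + SARS-CoV-2-S MLV PP (Wuhan-Hu-1, ΔC19); 48 h; Bright-Glo luminescence. Data normalised to S PP and bald PP wells.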
# [6] = Cytotoxicity counterscreen for inhibitors of SARS-CoV-2 cell entry (AID 1645845); also: nearly all actives have a fitted effect of over 50% in size
# Procedure, shortened: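 Counterscreen run in the same HEK293-ACE2 line as the pseudotyped-particle entry assay, without particles. Viability after 48 h at 37 C was read as ATP luminescence, scaled between cell-containing and cell-free wells.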
# [7] = molecular target: Calcium and integrin-binding protein 1 (Homo sapiens) (UniProt Q99828); test: Validation qHTS for Identification of Calcium Integrin Binding protein 1 (CIB1) Competitor (AID 1508618; active = well fitted curve in the direction sought with a large enough effect; an effect the other way counts as inactive or inconclusive)
# Sequence of Calcium and integrin-binding protein 1 (Homo sapiens) (Q99828 whole entry, looked up): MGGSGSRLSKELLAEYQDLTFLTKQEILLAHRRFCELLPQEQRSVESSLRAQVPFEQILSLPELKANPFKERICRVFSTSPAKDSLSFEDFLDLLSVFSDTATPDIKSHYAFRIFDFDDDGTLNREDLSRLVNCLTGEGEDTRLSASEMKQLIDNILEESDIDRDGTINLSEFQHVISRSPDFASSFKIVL
# Procedure, shortened: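 In this qHTS validation, the LOPAC set (up to 114 uM) was tested for blocking CIB1 binding to a fluorescein-tagged alphaIIb peptide, with FP detection at 480/540 nm.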
# [8] = molecular target: Calcium and integrin-binding protein 1 (Homo sapiens) (UniProt Q99828); test: Primary qHTS for Identification of Calcium Integrin Binding Protein 1 (CIB1) Competitor (AID 1508620; active = well fitted curve in the direction sought with a large enough effect; an effect the other way counts as inactive or inconclusive;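 also: GST tagged CIB1 binding a fluorescein labelled alphaIIb integrin peptide tracer; top concentration of the series differs between compounds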)
# Procedure, shortened: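 Fluorescence polarization competition: GST-tagged CIB1 (1 uM final) preincubated with compound 15 min at room temperature, then FITC-labelled alphaIIb peptide (100 nM final) added. After 15 min at room temperature, polarization read at Ex 480/Em 540.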
# [9] = molecular target: Cytochrome P450 2D6 (Homo sapiens) (UniProt P10635); test: Cytochrome P450 family 2 subfamily D member 6 (CYP2D6) small molecule antagonists: luciferase biochemical (cell-free) qHTS assay (AID 1645840; active = well fitted curve in the direction sought with a large enough effect in the repeat runs; an effect the other way counts as inactive or inconclusive; also: nearly all actives have a fitted effect of over 55% in size; also: potency is read from the fitted curve at half-maximal effect)
# Sequence of Cytochrome P450 2D6 (Homo sapiens) (P10635 whole entry, looked up): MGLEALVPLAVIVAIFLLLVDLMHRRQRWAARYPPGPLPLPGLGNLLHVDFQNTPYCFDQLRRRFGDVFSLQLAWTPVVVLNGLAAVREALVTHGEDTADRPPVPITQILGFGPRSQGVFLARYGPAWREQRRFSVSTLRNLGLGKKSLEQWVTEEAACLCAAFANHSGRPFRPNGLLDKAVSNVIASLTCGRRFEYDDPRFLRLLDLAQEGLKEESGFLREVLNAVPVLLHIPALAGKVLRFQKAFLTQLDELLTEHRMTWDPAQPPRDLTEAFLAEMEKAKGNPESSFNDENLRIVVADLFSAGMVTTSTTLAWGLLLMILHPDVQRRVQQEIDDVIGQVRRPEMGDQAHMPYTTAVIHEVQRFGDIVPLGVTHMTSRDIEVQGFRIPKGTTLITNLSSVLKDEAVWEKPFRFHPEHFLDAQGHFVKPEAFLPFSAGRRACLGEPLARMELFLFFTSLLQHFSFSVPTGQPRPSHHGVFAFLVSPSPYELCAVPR
# Procedure, shortened: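 P450-Glo CYP2D6 system: proluciferin substrate converted by enzyme to luciferin, read by luminescence proportional to activity. Enzyme-substrate mix with compound 10 min at room temperature, then NADPH regeneration 1 h before detection reagent.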
# [10] = molecular target: Cytochrome P450 2C9 (Homo sapiens) (UniProt P11712); test: Cytochrome P450 family 2 subfamily C member 9 (CYP2C9) small molecule antagonists: luciferase biochemical (cell-free) qHTS assay (AID 1645842; active = well fitted curve in the direction sought with a large enough effect in the repeat runs; an effect the other way counts as inactive or inconclusive; also: nearly all actives have a fitted effect of over 55% in size; also: potency is read from the fitted curve at half-maximal effect)
# Sequence of Cytochrome P450 2C9 (Homo sapiens) (P11712 whole entry, looked up): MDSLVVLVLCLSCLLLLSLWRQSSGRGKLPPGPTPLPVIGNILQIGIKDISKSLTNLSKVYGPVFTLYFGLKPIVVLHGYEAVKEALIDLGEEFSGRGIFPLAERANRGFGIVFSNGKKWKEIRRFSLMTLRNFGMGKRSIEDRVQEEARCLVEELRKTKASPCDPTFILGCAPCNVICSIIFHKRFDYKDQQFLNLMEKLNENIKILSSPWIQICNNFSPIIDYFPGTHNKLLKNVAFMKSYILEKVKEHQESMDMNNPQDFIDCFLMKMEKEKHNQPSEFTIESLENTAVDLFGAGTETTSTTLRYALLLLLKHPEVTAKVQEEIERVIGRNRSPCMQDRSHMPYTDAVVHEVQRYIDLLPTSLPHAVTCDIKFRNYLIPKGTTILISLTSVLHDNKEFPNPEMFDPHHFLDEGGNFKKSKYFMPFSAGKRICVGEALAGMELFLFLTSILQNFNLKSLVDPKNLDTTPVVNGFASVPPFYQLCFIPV
# Procedure, shortened: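 P450-Glo CYP2C9 system: proluciferin substrate with enzyme in mix containing 0.4% BSA, 10 min at room temperature, then NADPH regeneration solution added and incubated 1 h at 37C. Detection reagent stopped reaction; luminescence read after 20 min as RLU.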
# [11] = Primary qHTS for inhibitors of La Crosse Virus (LACV) - induced cell death in SH-SY5Y cells (AID 1508616; active = well fitted curve in the direction sought with a large enough effect; an effect the other way counts as inactive or inconclusive;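 also: top concentration of the series differs between compounds; higher means more rescue of cells from virus-induced death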)
# Procedure, shortened: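 Screening measures cell viability in LACV-infected SH-SY5Y cultures. Compound was added before virus (0.01 MOI), and ATP was detected by luminescence 6 days later.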
# [12] = Primary qHTS for small molecule stabilizers of the endoplasmic reticulum resident proteome: Secreted ER Calcium Modulated Protein (SERCaMP) assay (AID 1508630; active = well fitted curve in the direction sought with a large enough effect; an effect the other way counts as inactive or inconclusive)
# Procedure, shortened: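 The SH-SY5Y reporter protocol was run at 3 concentrations up to 38.3 uM (primary) or 11 concentrations (follow-up): 16 h compound, 100 nM thapsigargin for 4 h, then extracellular luciferase luminescence.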
# [13] = A High-Content qHTS Against Drug Library for the Identification of Small Molecules that Inhibit DYT1 Early Onset Primary Dystonia-Associated Cell Pathology (AID 1645839)
# Procedure, shortened: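 Cells were seeded and left for 24 h, then dosed with compound alongside tetracycline induction of mutant EGFP-TorsinA. They were incubated for 48 h, fixed in 4% paraformaldehyde, permeabilized and imaged for mislocalization (%pathology) and cell count.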
structure (smiles),measurement,setting,value
CC(C)(C(=O)O)c1ccc(C(O)CCCN2CCC(C(O)(c3ccccc3)c3ccccc3)CC2)cc1 (configuration not stated),Potency,[1],inactive
same,Potency,[2],inactive
same,Potency,[3],inactive
same,Potency,[4],inactive
O=C1C(=O)c2ccccc2C(O)=C1C1CCC(c2ccc(Cl)cc2)CC1 (configuration not stated),Potency,[1],inactive
same,Potency,[2],22.4 µM (active)
same,Potency,[5],12.1 µM (active)
Cc1ccc(C)c(OCCCC(C)(C)C(=O)O)c1,Potency,[1],inactive
same,Potency,[2],inactive
same,Potency,[3],inactive
same,Potency,[6],inactive
same,Potency,[4],inactive
same,"activity change, negative = inhibition",[4],-8.37%
CO/N=C1\CN(c2nc3c(cc2F)c(=O)c(C(=O)O)cn3C2CC2)CC1CN (configuration not stated),Potency,[1],inactive
same,Potency,[2],inactive
same,Potency,[3],inactive
same,"activity change, negative = inhibition",[4],-12.6%
CN(C)CCCN1c2ccccc2CCc2ccc(Cl)cc21,Potency,[1],inactive
same,Potency,[2],11.2 µM (active)
same,Potency,[3],inactive
same,Potency,[4],28.2 µM (active)
CC(C(=O)O)c1cccc(C(=O)c2ccccc2)c1 (configuration not stated),Potency,[1],inactive
same,Potency,[2],inactive
same,Potency,[3],inactive
same,Potency,[6],inactive
same,Potency,[4],inactive
same,"activity change, negative = inhibition",[4],-2.03%
C[C@@H]1O[C@@H](O[C@H]2C[C@@H](O)[C@]3(CO)[C@H]4[C@H](O)C[C@]5(C)[C@@H](C6=CC(=O)OC6)CC[C@]5(O)[C@@H]4CC[C@]3(O)C2)[C@H](O)[C@H](O)[C@H]1O,Potency,[1],1.26 µM (active)
same,Potency,[2],inactive
same,Potency,[7],inactive
same,Potency,[8],inactive
same,Potency,[9],inactive
same,Potency,[10],inactive
same,"activity change, negative = inhibition",[4],-97.3% and -94.1%
CC[C@@]1(c2ccccc2)NC(=O)N(C)C1=O,Potency,[1],inactive
same,Potency,[2],inactive
same,Potency,[3],inactive
same,"activity change, negative = inhibition",[4],-24.8%
C[C@@H](O)[C@H]1C(=O)N2C(C(=O)O)=C(S[C@@H]3CN[C@H](C(=O)N(C)C)C3)[C@H](C)[C@H]12,Potency,[1],inactive
same,Potency,[2],inactive
same,Potency,[3],inactive
same,Potency,[6],inactive
same,Potency,[4],inactive
same,"activity change, negative = inhibition",[4],-22.9%
CC/C=C(\C(=O)N[C@@H]1C(=O)N2C(C(=O)OCOC(=O)C(C)(C)C)=C(COC(N)=O)CS[C@H]12)c1csc(N)n1,Potency,[1],inactive
same,Potency,[2],inactive
same,Potency,[3],inactive
same,"activity change, negative = inhibition",[4],-26.6%
CC(C)(C)CC(C)(C)c1ccc(O)cc1,Potency,[1],inactive
same,Potency,[2],inactive
same,Potency,[11],inactive
same,Potency,[8],inactive
same,outcome,[12],inactive
same,Potency,[13],inactive
same,Potency,[9],36.6 µM (active)
same,Potency,[10],11.9 µM (active) and 15.5 µM (active)
Cc1cccc(Nc2ccccc2C(=O)O)c1C,Potency,[1],inactive
same,Potency,[2],inactive
same,Potency,[3],inactive
same,Potency,[4],inactive
CCCCN1C[C@H](O)[C@@H](O)[C@H](O)[C@H]1CO,Potency,[1],inactive
same,Potency,[2],inactive
same,Potency,[3],inactive
same,"activity change, negative = inhibition",[4],-1.04%
N[C@@H]1CONC1=O,Potency,[1],inactive
same,Potency,[2],inactive
same,Potency,[3],inactive
same,Potency,[4],inactive
same,"activity change, negative = inhibition",[4],-2.51%
CCC(C)(C)C(=O)O[C@H]1C[C@@H](C)C=C2C=C[C@H](C)[C@H](CC[C@@H]3C[C@@H](O)CC(=O)O3)[C@H]21,Potency,[1],inactive
same,Potency,[2],inactive
same,Potency,[6],inactive
same,Potency,[4],inactive
Nc1ccc(O)c(C(=O)O)c1,Potency,[1],inactive
same,Potency,[2],inactive
same,Potency,[3],inactive
same,"activity change, negative = inhibition",[4],2.37%
CN(C)CCc1c[nH]c2ccc(CS(=O)(=O)N3CCCC3)cc12,Potency,[1],inactive
same,Potency,[2],inactive
same,Potency,[3],inactive
same,Potency,[6],inactive
same,Potency,[4],inactive
same,"activity change, negative = inhibition",[4],-5.24%
NC1[C@H]2CN(c3nc4c(cc3F)c(=O)c(C(=O)O)cn4-c3ccc(F)cc3F)C[C@@H]12 (some centres not stated),Potency,[1],inactive
same,Potency,[2],inactive
same,Potency,[3],inactive
same,Potency,[4],inactive
CC[C@@H]([C@H](C)O)n1ncn(-c2ccc(N3CCN(c4ccc(OC[C@@H]5CO[C@@](Cn6cncn6)(c6ccc(F)cc6F)C5)cc4)CC3)cc2)c1=O,Potency,[1],inactive
same,Potency,[2],12.6 µM (active)
same,Potency,[3],inactive
same,"activity change, negative = inhibition",[4],-23.1%
Nc1nnc(-c2cccc(Cl)c2Cl)c(N)n1,Potency,[1],inactive
same,Potency,[2],inactive
same,Potency,[3],inactive
same,Potency,[4],inactive
CCn1cc(C(=O)O)c(=O)c2cc(F)c(N3CCNCC3)cc21,Potency,[1],inactive
same,Potency,[2],inactive
same,Potency,[3],inactive
same,Potency,[6],inactive
same,Potency,[4],inactive
same,"activity change, negative = inhibition",[4],-15.8%
CC(C)c1c(C(=O)Nc2ccccc2)c(-c2ccccc2)c(-c2ccc(F)cc2)n1CC[C@@H](O)C[C@@H](O)CC(=O)O,Potency,[1],inactive
same,Potency,[2],inactive
same,Potency,[6],inactive
same,"activity change, negative = inhibition",[4],-13%
COC(=O)C1=C(C)NC(C)=C(C(=O)OC(C)C)C1c1cccc2nonc12 (configuration not stated),Potency,[1],inactive
same,Potency,[2],inactive
same,Potency,[3],inactive
same,Potency,[4],inactive
CN(CCOc1ccc(NS(C)(=O)=O)cc1)CCc1ccc(NS(C)(=O)=O)cc1,Potency,[1],inactive
same,Potency,[2],inactive
same,Potency,[3],inactive
same,"activity change, negative = inhibition",[4],4.03% and 4.22%
O=C1NC(=O)C(c2ccccc2)(c2ccccc2)N1,Potency,[1],inactive
same,Potency,[2],inactive
same,Potency,[3],inactive
same,Potency,[4],inactive
CN(CCOc1ccc(CC2SC(=O)NC2=O)cc1)c1ccccn1 (configuration not stated),Potency,[1],inactive
same,Potency,[2],inactive
same,Potency,[3],inactive
same,Potency,[4],inactive
same,"activity change, negative = inhibition",[4],-30.2%
COc1cc2nc(N3CCN(C(=O)c4ccco4)CC3)nc(N)c2cc1OC,Potency,[1],inactive
same,Potency,[2],inactive
same,Potency,[6],inactive
Clc1ccc(CCC(Cn2ccnc2)Sc2c(Cl)cccc2Cl)cc1 (configuration not stated),Potency,[1],inactive
same,Potency,[3],inactive
same,Potency,[11],inactive
same,Potency,[8],inactive
same,outcome,[12],inactive
same,Potency,[9],0.55 µM (active)
same,Potency,[10],12.3 nM (active)
